Source: PubChem BioAssay
Tau fluor counter: counter-screen for tau fibril formation inhibitors. tau K18 P301L Alexa594 fluorescence, heparin fibrillization. 0.93% of 280,000 active. Potency, µM (highest dose often 57.7 µM), for the others: at the top dose activity change, negative = decrease. AID 1463; further: potency means the concentration at half of the fitted maximal effect; nearly all actives have a fitted effect of over 55% in size
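Human tau K18 P301L (15 uM unlabeled, 0.24 uM Alexa 594-labeled) in 100 mM sodium acetate pH 7 with 20 uM heparin, 6 hr at 37 C. ThT 30 uM added, 1 hr ambient; Alexa 594 FP and total fluorescence read at 555/632 nm.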
KDM4E inh: blocks human JMJD2E demethylase activity; B2RXH2; JMJD2E catalytic domain, FDH-coupled NADH fluorescence (FDH is formaldehyde dehydrogenase); Potency, µM (titrated, usually from 57.1 µM), for the others: at the highest dose activity change, negative = inhibition, actives largely listed as inhibitors; 1.6% of 230,000 active; active means well fitted inhibition curve with a large enough effect, not every such curve was filed as active; inconclusive means small, poorly fitted or top-dose-only effect, or another doubt; inactive means no such curve, though single readings can be large or run the other way;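 further: potency means the concentration at half of the fitted maximal effect; 0% = wells with enzyme and -100% = buffer wells without enzyme; nearly all actives have a fitted effect of over 50% in size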
Target sequence (B2RXH2 1-337 limits assumed): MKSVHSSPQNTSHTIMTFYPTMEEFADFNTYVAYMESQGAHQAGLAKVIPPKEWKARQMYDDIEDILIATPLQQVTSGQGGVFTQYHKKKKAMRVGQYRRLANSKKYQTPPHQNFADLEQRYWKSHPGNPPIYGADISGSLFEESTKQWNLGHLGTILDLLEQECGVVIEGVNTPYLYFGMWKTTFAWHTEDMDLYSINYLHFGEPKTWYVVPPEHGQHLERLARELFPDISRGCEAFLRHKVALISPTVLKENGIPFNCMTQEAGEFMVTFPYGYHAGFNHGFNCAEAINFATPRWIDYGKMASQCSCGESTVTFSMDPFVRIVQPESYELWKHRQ
Tau FP inhib: inhibitors of human tau fibril formation; AID 1468; 0.39% of 280,000 active; Potency, µM (highest dose often 57.7 µM), without a hit: top-dose activity, negative = inhibition, most hits filed as inhibitors; P10636; K18 P301L tau heparin fibrillization, Alexa594 FP, 6 h; further: potency means the concentration at half of the fitted maximal effect; nearly all actives have a fitted effect of over 55% in size
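K18 P301L tau (15 uM unlabeled/0.24 uM Alexa 594-labeled, final) + compound + heparin 20 uM final; 100 mM NaOAc pH 7; 6 hr 37 C; ThT 30 uM final added, 1 hr RT; FP ex 555/em 632 nm.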
NPSR antagonist: blocks cAMP signaling of the human neuropeptide S receptor; CHO-NPSR cells, cAMP TR-FRET, antagonist mode; Potency, µM (top dose mostly 38.3 µM), without a hit: at the highest dose activity change, negative = inhibition, usual class: inhibitors; 1% of 220,000 active; AID 1461; further: potency means the concentration at half of the fitted maximal effect; nearly all actives have a fitted effect of over 50% in size
Target sequence (Q6W5P4 whole entry, looked up): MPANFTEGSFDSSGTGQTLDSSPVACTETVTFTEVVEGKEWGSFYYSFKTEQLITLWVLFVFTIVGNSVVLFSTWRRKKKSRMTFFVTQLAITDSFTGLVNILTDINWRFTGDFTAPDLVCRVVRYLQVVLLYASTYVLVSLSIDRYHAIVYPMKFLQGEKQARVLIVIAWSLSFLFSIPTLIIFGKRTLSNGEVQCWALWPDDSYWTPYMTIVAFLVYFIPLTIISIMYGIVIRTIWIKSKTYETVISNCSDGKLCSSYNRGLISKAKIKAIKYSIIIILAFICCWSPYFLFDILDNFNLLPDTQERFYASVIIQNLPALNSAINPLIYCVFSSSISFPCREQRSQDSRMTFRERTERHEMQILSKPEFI
Tau ThT inhib: blocks human tau fibril formation measured by thioflavin T | 2.1% of 270,000 active | Potency, µM (series often up to 57.4 µM), for the others: at the top dose activity, negative = inhibition, most hits filed as inhibitors | recombinant tau K18 P301L, heparin-induced fibrillization, ThT fluorescence; further: potency means the concentration at half of the fitted maximal effect; nearly all actives have a fitted effect of over 55% in size
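Using a mix of unlabeled (15 uM) and Alexa 594-labeled (0.24 uM) tau K18 P301L, heparin-triggered fibrillization over 6 hr at 37 C was scored by ThT fluorescence.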
PNC inhibitor: blocks assembly of the perinucleolar compartment; 3.1% of 140,000 active; PC3M PTB-GFP, PNC prevalence imaging, 16 h; hits give low values; activity change (PNC), negative = inhibition, % at 10 µM;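 active means readout at or below -70, meaning at least 70% loss of cells showing the perinucleolar compartment, a nuclear body marking cancer cells; inconclusive means readout between -30 and a set limit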;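 further: plate controls were DMSO wells for no effect and camptothecin positive control wells for full effect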
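Compounds are pinned in duplicate onto adhered PC3M cells stably expressing GFP-tagged PTB and incubated 16 h at 37 C. Cells are then fixed, nuclei stained with Hoechst, and PNC-positive cells counted.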
* hit, by the source's call; ? = inconclusive; nt = no result given; [ ] = dose if it differs, or a comment. An excerpt weighted towards active compounds, which were near 5.1% of everything screened. Unless noted, the call rests on the fitted dose curve; in most records, active means well fitted curve in the direction sought with a large enough effect; inconclusive means small, poorly fitted or top-dose-only effect, or another doubt; inactive means no such curve, though single readings can be large; an effect the other way counts as inactive or inconclusive. Unless noted, on the % scale 0 is the no-effect control and ±100 the full control effect.

SMILES | Tau fluor counter | KDM4E inh | Tau FP inhib | NPSR antagonist | Tau ThT inhib | PNC inhibitor
CC1CCC(C(C)C)[C@H](OC(=O)c2ccccc2)C1 (stereo partly specified) | -1% | 13% | -6% | nt | 1% | nt
CCCn1c(SCC(=O)Nc2nnc(C(C)C)s2)nc2c1c(=O)n(C)c(=O)n2C | 2% | 5% | 6% | 6%[46.1 µM] | -1% | -7
COc1ccc(OC)c(Nc2nc(-c3sc(NC(=O)c4ccccc4)nc3C)cs2)c1 | ? | -1% | 3% | -4%[46.1 µM] | ? | 6
CC(NC(=O)/C=C/c1ccc(Br)cc1)c1ccccc1 (stereo unspecified) | -12% | 2% | 1% | -14% | -6% | -84*
COc1ccc(C(=O)NCC(c2ccc(N(C)C)cc2)N2CCc3ccccc32)cc1 (stereo unspecified) | ? | nt | ? | nt | 16µM* | nt
CCCCN(CCCC)C1=C(C(=O)c2ccccc2)N(C)S(=O)(=O)c2ccccc21 | -4% | nt | -6% | nt | -3% | nt
Cc1ccccc1OCC(=O)NNC=O | -2% | 8% | -6% | ? | -2% | nt
Cc1cccc(C)c1OCC(=O)Nc1ccc(NC(=O)c2ccco2)cc1 | -17% | ? | -2% | 7% | -15% | nt
COC(=O)C(c1ccc(OC)c(OC)c1)C1c2ccccc2C=C(C)N1C(=O)OC (stereo unspecified) | -5% | 12% | 6% | nt | -8% | nt
N#C/C(=C/c1ccc(N2CCOCC2)o1)c1ccc(Br)cc1 | ? | ? | ? | -29%[46.1 µM] | 14µM* | 30
CC1(C)Cc2ccccc2-c2c1c(=O)n(Cc1ccccc1)c1nnnn21 | -2% | ? | 4% | ? | -2% | -100*
CCc1ccc(CCC(=O)Nc2ncc(Cc3ccccc3Cl)s2)o1 | 1% | -25% | 2% | -37% | -3% | -91*
OCCN1CCN(C(c2cccs2)c2ccc3cccnc3c2O)CC1 (stereo unspecified) | -16% | 8.9µM* | ? | 10µM* | ? | 21
Cc1cccn2c(=O)c(C(=O)N3CCN(c4ccc(Cl)cc4)CC3)cnc12 | 4% | nt | 1% | nt | 6% | nt
CC1=C(C(=O)OCC2CCCCC2)C(c2ccc(Cl)cc2Cl)CC(=O)N1 (stereo unspecified) | -4% | nt | 4% | nt | -8% | nt
O=C(Nc1ccc(S(=O)(=O)NC2CCCCC2)cc1)c1ccco1 | -8% | -3% | -9% | 16%[46.1 µM] | 1% | -100*
O=[N+]([O-])c1ccccc1NCc1c(O)ccc2ccccc12 | 13µM*[quencher] | ? | -13% | -5% | ? | nt
CCN(C(=O)CSc1nc2ccccc2nc1Cc1cccc(OC)c1)c1cccc(C)c1 | 0% | nt | 9% | nt | -6% | nt
CCCN1CCN(CCCNC(=O)c2ccc3c(c2)sc2nc(-c4ccc(C)cc4)cn23)CC1 | -10% | nt | -2% | nt | -13% | nt
CSc1nc(N(C)NC(=O)c2ccc(F)cc2)c2ccccc2n1 | -13% | 8% | -3% | 12%[46.1 µM] | -9% | -83*
CC(Sc1ncc(S(=O)(=O)c2ccc(C(C)C)cc2)c(N)n1)C(=O)Nc1ccccc1 (stereo unspecified) | ? | nt | ? | nt | 7% | nt
CCOc1ccc(-c2cc3nc(C4CCN(C(=O)OC(C)(C)C)CC4)c(C(=O)Nc4ccc(C)cc4C)cn3n2)cc1 | -24% | nt | -5% | nt | ? | nt
COc1ccccc1Cc1nc2ccccc2nc1SCC(=O)Nc1cc(Cl)ccc1OC | -13% | nt | ? | nt | -3% | nt
COc1ccc(OCCCC(=O)Nc2nncs2)cc1 | -2% | -6% | 2% | 6%[46.1 µM] | -9% | -100*
Cc1ccc(NC(=O)c2ccc(-n3cccn3)c([N+](=O)[O-])c2)cc1 | -19% | 5% | -4% | -10%[46.1 µM] | ? | ?
SMILES | Tau fluor counter | KDM4E inh | Tau FP inhib | NPSR antagonist | Tau ThT inhib | PNC inhibitor
Cc1ccccc1-c1noc(CSc2nc(-c3ccc(F)cc3)cc(=O)[nH]2)n1 | -3% | nt | -7% | nt | 0% | nt
CCCCC(=O)Nc1nc(C)c(-c2csc(Nc3ccccc3OC)n2)s1 | 16µM*[quencher] | 8% | 13% | -29%[46.1 µM] | ? | ?
COc1cc(-c2noc(-c3ccc(N4CCN(C)CC4)c([N+](=O)[O-])c3)n2)cc(OC)c1OC | -23% | nt | -6% | nt | -7% | nt
OCCN(CCO)c1ccc(C(c2ccccc2Cl)c2ccc(N(CCO)CCO)cc2Cl)c(Cl)c1 | 11µM*[quencher] | -20% | 17% | -27%[46.1 µM] | ? | ?
CCN1/C(=C/c2ccc3cc(C)ccc3[n+]2CC)Sc2cc(C)ccc21 | ? | ? | ? | -45% | 14µM* | nt
O=C(c1cccs1)N1CCN(Cc2ccncc2)CC1 | 4% | ? | 4% | 0%[46.1 µM] | 4% | ?
CCN(CC)S(=O)(=O)c1ccc2c(c1)c(=O)c(C(=O)N1CCN(c3cc(Cl)ccc3C)CC1)cn2C | 5% | nt | -7% | nt | 0% | nt
CC(/C=N/NC(=O)c1c(Br)cnn1C)=C\c1ccccc1 | 11% | 2% | 5% | -1% | 3% | ?
O=C1CC(N2CCSCC2)C(=O)N1c1ccccc1 (stereo unspecified) | 5% | 3% | -2% | 6% | 0% | nt
O=C(NCCSCc1ccccc1)C1CCN(S(=O)(=O)Cc2ccccc2)CC1 | -15% | nt | 7% | nt | ? | nt
CCc1ccc(CNC(=O)CN2C(=O)c3cccnc3Oc3ccc(C)cc32)cc1 | -13% | nt | -3% | nt | -13% | nt
Cc1cccc(NC2=C(NCCO)C(=O)c3ccccc3C2=O)c1 | ? | ? | ? | -36% | 25µM* | -28
O=C(Oc1ccc2c(c1)OCO2)c1ccc(F)cc1Cl | -8% | -1% | -13% | -29%[46.1 µM] | -13% | -109*
Cc1cccc(N2CCN(C(=O)CS(=O)(=O)Cc3nc(-c4ccccc4C)oc3C)CC2C)c1 (stereo unspecified) | -16% | nt | 8% | nt | ? | nt
COc1ccc(Nc2oc(COc3ccc(OC)cc3)nc2C#N)cc1 | 28µM*[quencher] | -14% | 4% | -15%[46.1 µM] | ? | ?
O=C(C1CCCN(S(=O)(=O)c2cnc[nH]2)C1)N1CCN(c2ccc(Cl)cc2)CC1 (stereo unspecified) | 1% | -4% | -1% | -4%[46.1 µM] | -2% | -24
Cc1ccc(C2(C)NC(=O)N(CC(=O)Nc3cc(S(=O)(=O)N4CCOCC4)ccc3C)C2=O)cc1 (stereo unspecified) | -9% | 12% | 0% | 10% | 11% | -115*
Cc1ccc(NCc2ccccc2OCc2ccccc2F)cc1 | ? | 2% | 12% | -22%[46.1 µM] | -15% | -18
Cc1nnc(NC(=O)c2cccc(S(=O)(=O)N3CCc4ccccc43)c2)s1 | -28% | 0% | 5% | 1.6µM* | -9% | 13
CCOc1ccccc1NC(=O)c1cccc(NC(=O)c2ccco2)c1 | -20% | -7% | -2% | -4%[46.1 µM] | -11% | -86*
